# Bioassay records as filed in PubChem BioAssay.
# HP1b binding inh: HTS for Inhibitors of HP1-beta Chromodomain Interactions with Methylated Histone Tails; AlphaScreen HP1-beta / biotin-H3K9me3 peptide binding; Potency, µM (top dose mostly 114 µM), without a hit: top-dose activity change, negative = inhibition, hits mostly inhibitors; hit rate 0.56% among 390,000; Chromobox protein homolog 1 (Homo sapiens), P83916; further: nearly all actives have a fitted effect of over 70% in size
#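 AlphaScreen: HP1-beta (50 nM) preformed 30 min with biotin-H3(1-18)K9me3 peptide (50 nM) in PBS pH 7.4, 0.01% Tween-20. Compound added for 30 min at RT, then streptavidin donor/nickel chelate acceptor beads (10 ug/mL) for 30 min.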
# JMJD2A Tudor: qHTS Assay for Inhibitors of JMJD2A-Tudor Domain; Lysine-specific demethylase 4A (Homo sapiens), O75164; AlphaScreen JMJD2A-Tudor / H3K4me3 peptide binding; Potency, µM (series often up to 114 µM), without a hit: top-dose activity change, negative = inhibition, actives largely listed as inhibitors; hit rate 4.4% among 390,000; further: on the % scale 0 is the no-effect control and ±100 the full control effect; nearly all actives have a fitted effect of over 50% in size
# BAZ2B inh: qHTS Assay for Inhibitors of BAZ2B. AID 504333, 2011. hit rate 4.4% among 360,000. Bromodomain adjacent to zinc finger domain protein 2B (Homo sapiens), Q9UIF8. Potency, µM (top dose mostly 114 µM), for the others: at the highest dose activity change, negative = inhibition, actives largely listed as inhibitors. AlphaScreen BAZ2B-H3K14Ac peptide displacement; further: on the % scale 0 is the no-effect control and ±100 the full control effect; nearly all actives have a fitted effect of over 60% in size
#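 Protein-peptide AlphaScreen: BAZ2B 50 nM, b-H3K14Ac 50 nM, 1x PBS pH 7.4 + 0.01% Tween-20. Preincubation 30 min RT; cpd 30 min RT (top 110 uM); beads 20 min RT, light-protected.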
# G9a block: qHTS Assay for Inhibitors of Histone Lysine Methyltransferase G9a. Histone-lysine N-methyltransferase EHMT2 (Homo sapiens), Q96KQ7. G9a H3K9 monomethylation, AlphaScreen, 2 h. Potency, µM (top dose mostly 102 µM), for inactives: top-dose activity, negative = inhibition, hits mostly inhibitors. hit rate 8.8% among 350,000; further: on the % scale 0 is the no-effect control and ±100 the full control effect; nearly all actives have a fitted effect of over 75% in size
#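 Signal arises when biotinylated H3K9 peptide, once monomethylated, bridges streptavidin donor and antibody-captured acceptor beads. Enzyme at 20 nM was preincubated 15 min with test compounds; peptide 500 nM and SAM 20 uM then reacted for 2 h.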
# TDP1 block: qHTS Assay for Inhibitors of Tyrosyl-DNA Phosphodiesterase (TDP1); AID 485290, 2010; Potency, µM (highest dose often 130 µM), without a hit: at the highest dose activity change, negative = inhibition, usual class: inhibitors; recombinant TDP1, AlphaScreen DNA substrate cleavage; hit rate 0.28% among 350,000; Tyrosyl-DNA phosphodiesterase 1 (Homo sapiens), Q9NUW8; further: on the % scale 0 is the no-effect control and ±100 the full control effect; nearly all actives have a fitted effect of over 40% in size
#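 Recombinant E. coli-expressed Tdp1 (1 nM) preincubated with compound 15 min at RT, then 5'-biotin/3'-phosphotyrosine-FITC DNA substrate (15 nM) added for 5 min. AlphaScreen beads (10 ug/ml) added, 10 min RT; tyrosine-FITC cleavage read as signal loss.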
# Sfp PPTase inh: qHTS Assay for Inhibitors of Bacillus subtilis Sfp phosphopantetheinyl transferase (PPTase); hit rate 3.5% among 310,000; Potency, µM, for the others: largest response in the series, negative = inhibition, usual class: inhibitors; Biochemical Sfp PPTase activity, qHTS;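 further: the enzyme is Sfp with the accession as filed and its product quenches rhodamine fluorescence; 0% = enzyme reaction without inhibitor and -100% = no enzyme wells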
#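 Sfp 15 nM + cpd, 15 min RT; start w/ rhodamine-CoA 5 uM, BHQ-2-YbbR 12.5 uM (final); 50 mM Hepes pH 7.6, 10 mM MgCl2, 0.01% NP-40, 0.01% BSA; read 525/598 nm at 0 and 30 min.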
# * hit, by the source's call; u = inconclusive; x = not tested or not shown; [ ] = remark or other dose. Shown are actives, neighbours in structure and some others; about 12% of the full set was active somewhere. The call rests on the fitted dose curve; in most records, active means well fitted curve in the direction sought with a large enough effect; inconclusive means small, poorly fitted or top-dose-only effect, or another doubt; inactive means no such curve, though single readings can be large; an effect the other way counts as inactive or inconclusive. Potency means the concentration at half of the fitted maximal effect.
SMILES,HP1b binding inh,JMJD2A Tudor,BAZ2B inh,G9a block,TDP1 block,Sfp PPTase inh
CCCn1c2ccc(F)cc2c2nnc(NN)nc21,16%,-29%,-28%,50µM*,5%,-19%
CC(C)CN(C(=O)CSc1nnc2ccccn12)c1c(N)n(CC(C)C)c(=O)[nH]c1=O,10%,-6%,-2%,45µM*,-1%,-1%
COc1ccc(S(=O)(=O)n2oc(=O)cc2-c2ccccc2)cc1,13%,-15%,56µM*,40µM*,0%,2%
COC(=O)[C@@]12CCCCN1[C@H](c1ccc(-c3ccccc3)cc1)[C@H]1C(=O)N(C)C(=O)[C@H]12,32%,-32%,9%,23%[2.33 µM],-1%,x
Cn1c(=N)n(CC(=O)c2ccc(Br)s2)c2ccccc21,34%,-6%,-3%,u,-2%,-2%
CCCCC(=O)Nc1nc2c(OC)ccc(OC)c2s1,34%,-6%,10%,-8%,4%,6%
CCOC(=O)CSc1nnc(-c2cc(OC)c(OC)c(OC)c2)o1,77%,1%,-9%,x,2%,0%
COc1cccc(Cn2c(=O)c(-c3cccc(C#N)c3)nc3cnc(Nc4ccccc4)nc32)c1,x,x,x,4%[12.7 µM],x,15%
Cc1cccc(OCC(=O)Nc2ccc3c(c2)C(=O)NC3=O)c1,58%,-8%,-21%,0%[0.0925 µM],-2%,-2%
COc1ccccc1NC1CCCCC1NS(=O)(=O)c1ccc(C)cc1 (centres undefined),-3%,u,-2%,x,x,2%
CSc1ccc(CCNC(=O)C2CCN(c3nc4ccccc4nc3C(F)(F)F)CC2)cc1,-3%,-16%,2%,3%[59 µM],-3%,x
NC(=O)CC(NC(=O)Cc1ccc(Br)cc1)c1ccc(N2CCC(N3CCCCC3)CC2)c([N+](=O)[O-])c1 (centres undefined),25%,-20%,-34%,56µM*,x,14%
O=C(Nc1nc(-c2ccccn2)cs1)c1ccc(F)c(S(=O)(=O)N2CCOCC2)c1,u,50µM*,28µM*,7.1µM*,4%,x
COc1ccccc1NC(=O)C1C2C=CC(O2)C1C(=O)O (centres undefined),x,x,u,50µM*,4%,-28%
O=C(NCc1nnnn1-c1ccc(Cl)cc1)c1ccc(Br)o1,24%,3%,16%,u,x,x
Cc1ccccc1C(=O)N(Cc1nc2ccccc2c(=O)[nH]1)C1CCCC1,27%,-12%,-22%,-1%,-3%,8%
O=C(O)CCCNC(=O)/C=C/c1ccco1,35µM*,7.9µM*,13µM*,x,u,13µM*
CCOc1ccc(C(=O)N/N=C/c2cc(Cl)ccc2[N+](=O)[O-])cc1,-11%,u,56µM*,-45%[59 µM],3%,-11%
O=c1[nH]c2cc3c(cc2cc1CN(Cc1nnnn1CC1CCCO1)C1CCCC1)OCO3 (centres undefined),14%,-4%,-8%,13µM*,-6%,0%
O=C(/C=C/c1ccc(O)c(O)c1)c1ccccc1O,45µM*,3.5µM*,40µM*,13µM*,4%,-10%
C=CCOc1ccc(C2C(C(=O)c3ccco3)=C(O)C(=O)N2c2nnc(C)s2)cc1 (centres undefined),-9%,28µM*,79µM*,-7%[12.7 µM],4%,7.1µM*
CCOC(=O)CSc1nnc(N)s1,18%,56µM*,-4%,18µM*,-4%,-2%
CC(=O)Oc1ccc2nc(/C=C/c3ccccc3)oc(=O)c2c1,32%,-21%,-10%,2%[0.501 µM],x,24%
CCOC(=O)c1nnsc1-c1ccc(-c2snnc2C(=O)OCC)cc1,43%,-2%,1%,7%,4%,4%
Fc1ccc(-c2nnc(SCc3cccnc3)o2)cc1,30%,u,3%,u,1%,-3%
SMILES,HP1b binding inh,JMJD2A Tudor,BAZ2B inh,G9a block,TDP1 block,Sfp PPTase inh
N#Cc1ccc(S(=O)(=O)N2CCN(c3nc(-c4cccs4)nc4ccccc34)CC2)cc1,23%,-19%,x,x,2%,x
CCn1c(=O)c2sccc2n2c(CCCC(=O)N3CCN(c4ccc(OC)cc4)CC3)nnc12,11%,-15%,1%,-7%[59 µM],5%,x
CCCCN(CCCNC(=O)c1cc(Nc2ccc(OC)c(OC)c2)nc2ccccc12)Cc1ccccc1,u,28µM*,x,11µM*,2%,x
COc1ccc(Nc2nc(NCc3ccco3)nc(N/N=C/c3ccccc3F)n2)cc1,u,50µM*,u,10%[59 µM],11%,18%
COc1ccc(N=C2SCC(c3ccccc3)=NN2C)cc1,27%,-11%,-11%,37%,6%,-7%
CC(CCN1CCN(c2ccc(F)cc2)CC1)c1ccccc1 (centres undefined),11%,u,u,x,x,-6%
COc1ccccc1-n1cnc2cc(NCc3ccco3)ccc21,-23%,u,-60%,35µM*,10%,0%
O=C1CCCC2(O)C1C(c1cccc(Br)c1)NC(=O)N2Cc1ccccc1 (centres undefined),51%,7%,30%,45µM*,5%,u
Cc1ccc(S(=O)(=O)c2c(C)cc(-c3ccccc3)[nH]c2=O)cc1,25%,-11%,10%,-7%,2%,7%
COc1ccc(CCC(=O)Nc2ccc(N3CCOCC3)c(S(=O)(=O)Nc3ccc(OC)cc3)c2)cc1,10%,-29%,x,x,x,x
Cc1ccc(-c2csc(NC(=O)/C=C/c3ccco3)c2C(=O)O)cc1,26%,u,79µM*,x,x,28µM*
Nc1ccc(C(=O)N2CCCC2)cc1,67%,-8%[57.1 µM],-3%,-1%[59 µM],1%,6%
COc1ccc(/C=C2\OC(=S)N(C)C2=O)cc1,7%,-9%,-11%,u,5%,u
CCCCc1ccc(C(=O)Nc2ccc3nc(N(CC)CC)cc(C)c3c2)cc1,69%,5%,14%,30%[59 µM],-3%,x
N#C/C(=C\c1cccnc1)C(=O)Nc1cccc(Cl)c1,24%,0%,-9%,-37%,8%,-7%
C=CCc1cccc(OC)c1OCCOCCNCCO,-28%,5.6µM*,56µM*,11µM*,-4%,-14%
COc1ccc(-c2ccc(C(C)=O)cc2)cc1C1C2C=CCCC2(C)C(=O)N1Cc1ccccc1 (centres undefined),-6%,u,x,x,7%,45µM*
